# Experimental data from PubChem BioAssay (NCI).
# This is part of a sample that, as a whole, favours compounds with a hit. Of some 79,000 tested, about 15% had one in any assay. Values without a mark were called inactive. Activity calls are given as the source filed them. No stated cut-off is given here; in the data, active means growth inhibition above about 70%; inactive means the rest.
# Experiments:
# [1] = NCI Yeast Anticancer Drug Screen. Data for the wt1 strain (AID 149);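 further: 0% = growth of vehicle-treated wt1 cultures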; conditions: S. cerevisiae wt1 strain (SPY 50644) growth inhibition, active compounds read high
# Summary of the method: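 Each compound is tested on wt1 yeast and the loss of growth versus vehicle gives the inhibition value.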
# [2] = NCI Yeast Anticancer Drug Screen. Data for the rad50EPP+ strain (AID 151);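 further: 0% = growth of vehicle-treated control cultures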; conditions: S. cerevisiae rad50 mutant strain, active compounds read high
# Summary of the method: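 Measured: growth inhibition of rad50EPP+ yeast. Reference: vehicle-treated controls. Screen uses strains with defined genetic alterations in DNA damage repair or cell cycle control.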
# [3] = NCI Yeast Anticancer Drug Screen. Data for the mgt1 strain (AID 153); conditions: S. cerevisiae mgt1 mutant growth inhibition, active compounds read high
# Summary of the method: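 Compounds were applied to mgt1 mutant yeast, and growth was then compared against vehicle-treated control cultures to give percent inhibition.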
# [4] = NCI Yeast Anticancer Drug Screen. Data for the rad50 strain (AID 155);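 further: 0% = growth of vehicle-only cultures of the same strain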; conditions: S. cerevisiae rad50 strain growth inhibition, active compounds read high
# Summary of the method: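 Vehicle-treated cultures provide the reference for the growth inhibition reported for compound-exposed, repair-deficient yeast.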
# [5] = NCI Yeast Anticancer Drug Screen. Data for the mec2-1 strain (AID 157); conditions: S. cerevisiae mec2-1 strain, active compounds read high
# Summary of the method: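 Compounds were applied to mec2-1 yeast cells. Their growth was then compared with that of vehicle-treated cultures to give growth inhibition.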
# [6] = NCI Yeast Anticancer Drug Screen. Data for the rad14 strain (AID 159);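 further: 0% = growth of vehicle-treated control cultures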; conditions: S. cerevisiae rad14 strain growth inhibition, active compounds read high
# Summary of the method: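 Inhibition of growth is reported for a repair-deficient yeast mutant following compound treatment, calculated relative to cultures that received vehicle.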
# [7] = NCI Yeast Anticancer Drug Screen. Data for the sgs1 mgt1 strain (AID 161);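 further: 0% = growth of cultures given vehicle only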; conditions: S. cerevisiae sgs1 mgt1 strain, active compounds read high
# Summary of the method: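 Compounds are added to genetically altered yeast, and growth is compared with cultures given vehicle alone to give percent inhibition.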
# [8] = NCI Yeast Anticancer Drug Screen. Data for the CLN2oe strain (AID 163);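 further: 0% = growth of vehicle-only control cultures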; conditions: S. cerevisiae CLN2oe strain, active compounds read high
# Summary of the method: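 Cells of an engineered yeast line with disturbed cell-cycle regulation are treated with compound. Inhibition of growth is then calculated relative to the vehicle-treated reference.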
# [9] = NCI Yeast Anticancer Drug Screen. Data for the cln2 rad14 strain (AID 165);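 further: 0% = growth equal to vehicle treated cultures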; conditions: S. cerevisiae cln2 rad14 strain, active compounds read high
# Summary of the method: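 Strain: cln2 rad14 yeast, altered in cell cycle control and DNA damage repair. Read-out: growth inhibition vs vehicle.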
# [10] = NCI Yeast Anticancer Drug Screen. Data for the bub3 strain (AID 167); conditions: S. cerevisiae bub3 mutant strain, active compounds read high
# Summary of the method: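 Mutant yeast screening strain plus compound; vehicle-treated cultures serve as the 0% inhibition reference.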
# [11] = NCI Yeast Anticancer Drug Screen. Data for the wt2 strain (AID 169); conditions: S. cerevisiae wt2 strain growth inhibition, active compounds read high
# Summary of the method: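 Growth of compound-treated yeast is measured and expressed as inhibition relative to vehicle-only controls.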
# [12] = NCI Yeast Anticancer Drug Screen. Data for the mlh1 strain (AID 171);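 further: 0% = growth of vehicle-treated control cultures of the same strain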; conditions: S. cerevisiae mlh1 strain growth inhibition, active compounds read high
# Summary of the method: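 Test agents were incubated with yeast bearing a defined DNA damage repair or cell cycle control alteration; values are growth inhibition normalised to vehicle-treated cultures.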
# [13] = NCI Yeast Anticancer Drug Screen. Data for the sgs1 strain (AID 173);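 further: 0% = growth of vehicle-only control cultures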; conditions: S. cerevisiae sgs1 mutant, active compounds read high
# Summary of the method: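 Strain with an altered DNA repair or cell cycle pathway exposed to compound. Growth then measured. Value = inhibition versus vehicle control.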
# [14] = NCI Yeast Anticancer Drug Screen. Data for the mlh1 rad18 strain (AID 175); conditions: S. cerevisiae mlh1 rad18 strain growth inhibition, active compounds read high
# Summary of the method: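 A repair-deficient yeast strain is exposed to test compound, and growth is scored relative to vehicle-treated controls.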
# [15] = NCI Yeast Anticancer Drug Screen. Data for the rad18 strain (AID 177); conditions: S. cerevisiae rad18 mutant growth inhibition, active compounds read high
# Summary of the method: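 DNA-repair-defective yeast; compound treatment; growth inhibition scored against vehicle.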
# [16] = at 5.0 µM (retest, dose inferred, filed as 0.5)
# [17] = at 50.0 µM (retest, dose inferred, filed as 5.0)
compound,measurement,setting,value
O=C(NCCCCCCCN1CCCCCCC1)C(C1CCCCC1)C1CCCCC1,growth inhibition,[1]; at 1.2 µM,18%
same,growth inhibition,[1]; at 3.7 µM,26%
same,growth inhibition,[1]; at 11.0 µM,61%
same,growth inhibition,[1]; at 33.0 µM,97% (active)
same,growth inhibition,[1]; at 100.0 µM,98% (active)
same,growth inhibition,[2]; at 1.2 µM,0%
same,growth inhibition,[2]; at 3.7 µM,-1%
same,growth inhibition,[2]; at 11.0 µM,4%
same,growth inhibition,[2]; at 33.0 µM,16%
same,growth inhibition,[2]; at 100.0 µM,41%
same,growth inhibition,[3]; at 1.2 µM,64%
same,growth inhibition,[3]; at 3.7 µM,83% (active)
same,growth inhibition,[3]; at 11.0 µM,97% (active)
same,growth inhibition,[3]; at 33.0 µM,98% (active)
same,growth inhibition,[3]; at 100.0 µM,99% (active)
same,growth inhibition,[4]; at 1.2 µM,41%
same,growth inhibition,[4]; at 3.7 µM,45%
same,growth inhibition,[4]; [16],35%
same,growth inhibition,[4]; at 11.0 µM,81% (active)
same,growth inhibition,[4]; at 33.0 µM,98% (active)
same,growth inhibition,[4]; [17],99% (active)
same,growth inhibition,[4]; at 50.0 µM,99.3% (active)
same,growth inhibition,[4]; at 100.0 µM,98% (active)
same,growth inhibition,[5]; at 1.2 µM,43%
same,growth inhibition,[5]; at 3.7 µM,39%
same,growth inhibition,[5]; [16],29%
same,growth inhibition,[5]; at 11.0 µM,85% (active)
same,growth inhibition,[5]; at 33.0 µM,98% (active)
same,growth inhibition,[5]; [17],97% (active)
same,growth inhibition,[5]; at 50.0 µM,94.2% (active)
same,growth inhibition,[5]; at 100.0 µM,99% (active)
same,growth inhibition,[6]; at 1.2 µM,72% (active)
same,growth inhibition,[6]; at 3.7 µM,75% (active)
same,growth inhibition,[6]; at 11.0 µM,97% (active)
same,growth inhibition,[6]; at 33.0 µM,99% (active)
same,growth inhibition,[6]; at 100.0 µM,99% (active)
same,growth inhibition,[7]; [16],36%
same,growth inhibition,[7]; [17],98% (active)
same,growth inhibition,[7]; at 50.0 µM,99% (active)
same,growth inhibition,[8]; at 1.2 µM,53%
same,growth inhibition,[8]; at 3.7 µM,65%
same,growth inhibition,[8]; at 11.0 µM,92% (active)
same,growth inhibition,[8]; at 33.0 µM,97% (active)
same,growth inhibition,[8]; at 100.0 µM,98% (active)
same,growth inhibition,[9]; [16],62%
same,growth inhibition,[9]; [17],98% (active)
same,growth inhibition,[9]; at 50.0 µM,96.5% (active)
same,growth inhibition,[10]; at 1.2 µM,65%
same,growth inhibition,[10]; at 3.7 µM,66%
same,growth inhibition,[10]; [16],27%
same,growth inhibition,[10]; at 11.0 µM,95% (active)
same,growth inhibition,[10]; at 33.0 µM,97% (active)
same,growth inhibition,[10]; [17],99% (active)
same,growth inhibition,[10]; at 50.0 µM,99% (active)
same,growth inhibition,[10]; at 100.0 µM,98% (active)
same,growth inhibition,[11]; at 1.2 µM,37%
same,growth inhibition,[11]; at 3.7 µM,56%
same,growth inhibition,[11]; at 11.0 µM,95% (active)
same,growth inhibition,[11]; at 33.0 µM,98% (active)
same,growth inhibition,[11]; at 100.0 µM,99% (active)
same,growth inhibition,[12]; at 1.2 µM,44%
same,growth inhibition,[12]; at 3.7 µM,48%
same,growth inhibition,[12]; at 11.0 µM,95% (active)
same,growth inhibition,[12]; at 33.0 µM,98% (active)
same,growth inhibition,[12]; at 100.0 µM,99% (active)
same,growth inhibition,[13]; at 1.2 µM,59%
same,growth inhibition,[13]; at 3.7 µM,67%
same,growth inhibition,[13]; at 11.0 µM,95% (active)
same,growth inhibition,[13]; at 33.0 µM,98% (active)
same,growth inhibition,[13]; at 100.0 µM,99% (active)
same,growth inhibition,[14]; [16],17%
same,growth inhibition,[14]; [17],98% (active)
same,growth inhibition,[14]; at 50.0 µM,99.2% (active)
same,growth inhibition,[15]; at 1.2 µM,51%
same,growth inhibition,[15]; at 3.7 µM,64%
same,growth inhibition,[15]; at 11.0 µM,92% (active)
same,growth inhibition,[15]; at 33.0 µM,97% (active)
same,growth inhibition,[15]; at 100.0 µM,98% (active)
